This note sets out measurements from PubChem BioAssay (NCI).

Test in all cases: NCI-60 one-dose screen, 48 h (100 = growth as untreated, 0 = no growth, -100 = all killed)
Holding throughout (conditions): 10 µM unless noted

The subject of assay [1] is K-562 leukemia.
Assay [2] concerns MALME-3M melanoma.
Assay [3] deals with MDA-MB-231 breast.
Assay [4] has as its system RXF 393 renal.
The subject of assay [5] is SF-268 CNS.
The test system of assay [6] is SF-295 CNS.
In assay [7] the test system is SF-539 CNS.
Assay [8] concerns UACC-257 melanoma.
Assay [9] concerns M14 melanoma.
In assay [10] the test system is HCT-15 colon.
Assay [11] has as its system HT29 colon.
In assay [12] the test system is SNB-75 CNS.
The subject of assay [13] is SNB-19 CNS.
Assay [14] relates to PC-3 prostate.
Assay [15] concerns SK-MEL-5 melanoma.
Assay [16] has as its system UACC-62 melanoma.
Assay [17] has as its system SK-MEL-28 melanoma.
The test system of assay [18] is U251 CNS.
The test system of assay [19] is SK-MEL-2 melanoma.
Assay [20] relates to LOX IMVI melanoma.

The panel holds about 83,000 compounds, 20% with a hit somewhere; the sample as a whole holds those more often.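 Interpretation: 100, growth as untreated; towards 0, rising growth inhibition; 0, no net growth; 0 to -100, cell death. Compounds scoring below 10 were considered active.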 A number with no mark means an inactive call. Calls of active or inactive are those of the source.

For `O=C(O)c1ccc(NC(=O)c2ccc(Nc3ccnc(C(F)(F)F)c3)cc2)cc1`, the growth in assay [1] was 94.1%; in assay [2] it was 103%; in [3] it was 109%; in assay [4], 97.9%; in assay [5], 98%; in [6] it was 108%. The growth is 104% in assay [7]; 99.6% in assay [8]; 107% in [9]; 92.1% in [10]; 109% in [11]; 98.7% in [12]. The growth in assay [13] was 99.7%; in assay [14] it was 99.4%; in assay [15] it was 101%; in [16], 107%; in assay [17], 106%.
Regarding `O=C(O)c1ccc(NC(=O)c2cccc(Nc3ccnc(C(F)(F)F)c3)c2)cc1`, the growth in assay [1] is 105%; in assay [2], 93.5%; in assay [3], 110%; in assay [4] it was 103%; in assay [5] it was 104%; in assay [6] it was 88.8%. In addition, the growth was 106% in assay [7]; 98.7% in [8]; 95.6% in assay [9]; 96.5% in assay [10]; 106% in assay [11]; 105% in assay [12]. The growth is 106% in assay [13]; 105% in assay [14]; 101% in assay [15]; 108% in assay [16]; 110% in assay [17].
In the case of `COc1ccc(-c2cn(-c3ccccc3)c(-c3ccccc3)n2)cc1OC`, the growth is 14.8% in [1]; 111% in assay [2]; 73.8% in assay [3]; 102% in assay [4]; 47.9% in [5]; 94.7% in [6]. Besides, the growth in [7] was 79.6%; in assay [8] it was 105%; in assay [9], 87%; in [10] it was 17.1%; in assay [11], 19.4%; in assay [12], 95.9%. For the same molecule, the growth in assay [13] was 117%; in [18], 29.2%; in assay [15], 74.5%; in assay [16], 62.4%; in assay [17], 102%.
Turning to `CN1COc2ccc3ccccc3c2C1`, the growth was 99.7% in assay [1]; 111% in assay [2]; 102% in assay [3]; 107% in [4]; 100% in [5]; 96.1% in [6]. Besides, the growth was 84.9% in assay [7]; 107% in assay [8]; 86.4% in assay [9]; 106% in [10]; 99.2% in [11]; 72.1% in [12]. The growth is 104% in [13]; 92% in [18]; 105% in assay [15]; 85% in assay [16]; 98.6% in assay [17]; 93.2% in [19].
`CCOC(=O)/C=C(/C)Sc1cc(O)c2ccccc2c1O`: the growth in assay [1] is 17.6%; in assay [2], -90% (active); in assay [3], 14.7%; in assay [4] it was 46.1%; in assay [5] it was 32.8%; in assay [6], 30.2%. For the same molecule, the growth in [7] was 5.78% (active); in assay [8] it was 5.04% (active); in assay [9], -94.6% (active); in assay [10], -12.6% (active); in [11], 79.7%; in assay [12], -83% (active). Also, the growth in [13] was -14.7% (active); in assay [18], 20%; in assay [15], -99.1% (active); in assay [16] it was 36.3%; in [20], -36.1% (active); in assay [17] it was -53.9% (active). Also, the growth in assay [19] was 27.8%.
Consider `O=c1ccn(C2OC(CO)C(O)C2F)c(=O)[nH]1` (stereo not given), for which the growth was 117% in assay [1]; 116% in assay [2]; 117% in [3]; 132% in assay [4]; 111% in assay [5]; 105% in [6]. Further, the growth in assay [7] was 103%; in assay [8], 114%; in assay [9], 108%; in [10], 112%; in assay [11] it was 104%; in [12] it was 93%. For the same molecule, the growth in [13] is 101%; in [18], 113%; in [15], 107%; in [16], 92.4%; in [17] it was 116%; in assay [19] it was 119%.
Consider `CN(C)c1cccc2c(S(=O)(=O)N[C@H]3CC[C@H]4[C@@H]5CCc6cc(O)ccc6[C@H]5CC[C@]34C)cccc12`, for which the growth in assay [1] was 2.22% (active); in assay [2], 29.6%; in assay [3] it was 35%; in [4] it was 11.2%; in [5] it was 40.6%; in assay [6], 44.9%. For the same molecule, the growth is 44.7% in [7]; 52.8% in assay [8]; 31.3% in assay [9]; 18% in assay [10]; 2.71% (active) in [11]; 40.4% in assay [12]. Besides, the growth was 62.5% in assay [13]; 16.1% in assay [14]; 41.5% in assay [15]; 49.9% in assay [16]; 54.7% in [17].
As for `CC(C)C(=O)Cc1cnccn1`, the growth is 114% in assay [1]; 111% in assay [2]; 119% in [3]; 106% in assay [4]; 114% in assay [5]; 91% in assay [6]. Also, the growth was 105% in assay [7]; 97.8% in assay [8]; 112% in [9]; 107% in assay [10]; 108% in assay [11]; 102% in assay [12]. Moreover, the growth in [13] is 102%; in assay [14], 102%; in [15], 109%; in assay [16], 98.1%; in assay [20], 97%; in assay [17], 116%. In addition, the growth in [19] is 109%.
For `COc1ccc(OC)c(NC(=O)c2cc3oc4ccccc4c3cc2O)c1`, the growth in [1] was 86.4%; in [2] it was 69.7%; in [3] it was 100%; in assay [4], 143%; in assay [5], 87.9%; in assay [6] it was 92%. Further, the growth was 90.3% in assay [7]; 92% in assay [8]; 95.7% in assay [9]; 96.7% in assay [10]; 100% in [11]; 84% in assay [12]. Moreover, the growth is 92.7% in assay [13]; 120% in assay [18]; 91.1% in assay [15]; 79.7% in assay [16]; 101% in [17]; 96.1% in [19].
